Here are results for 9 molecules from PubChem BioAssay (Tox21).

For assay [1], the target named is Estrogen receptor beta (Homo sapiens) (UniProt Q92731). As to the kind of experiment: qHTS assay to identify small molecule antagonists of the estrogen receptor beta (ER-beta) signaling pathway (AID 1259378; active = well fitted inhibition curve with a large enough effect in the signal ratio in the repeat runs, not every such curve was filed as active; the % refers to the signal ratio; note: potency is the fitted concentration of half-maximal effect). In a few lines:
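ER-beta-UAS-bla HEK293T cells in 2% charcoal-stripped FBS medium treated with compound plus 1nM final 17-beta-estradiol for 16 hr at 37C. Beta-lactamase reporter read by FRET substrate fluorescence after 2 hours at room temperature.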
For orientation: In qHTS, concentration-response curves come from the screen itself.

The nature of assay [2]: qHTS assay to identify small molecule agonists of the estrogen receptor beta (ER-beta) signaling pathway - cell viability counter screen (AID 1259380). Note: nearly all actives have a fitted effect of over 30% in size. Note: potency is the fitted concentration of half-maximal effect. In a few lines: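 Luminescence read-out (CellTiter-Glo, 30 min, room temp) taken in the same wells as the beta-lactamase reporter assay; ER-beta-UAS-bla HEK293T cells exposed to DMSO-dissolved compounds for 16 hr at 37C in 2% charcoal-stripped FBS medium.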

A short description of assay [3]: qHTS assay to identify small molecule antagonists of the estrogen receptor beta (ER-beta) signaling pathway - cell viability counter screen (AID 1259382). Note: nearly all actives have a fitted effect of over 55% in size. Note: potency is the fitted concentration of half-maximal effect. In short, it runs like this:
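Luminescent ATP read-out (CellTiter-Glo, 30 min, RT) taken in the same wells as the bla reporter assay. HEK293T ER-beta-UAS-bla cells in 2% charcoal-stripped FBS were exposed to compounds with 1nM E2 for 16 hr at 37C.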

The target of assay [4] is Estrogen receptor (Homo sapiens) (UniProt P03372). As to the kind of experiment: qHTS assay to identify small molecule agonists of the estrogen receptor alpha (ER-alpha) signaling pathway in the presence of an antagonist (AID 1259383; calls by dose curve; note: top concentration of the series differs between compounds; nearly all actives have a fitted effect of over 15% in size). In short, it runs like this:
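Luciferase luminescence (ONE-Glo, 30min at room temperature) measured in VM7Luc4E2 cells after 22hr compound exposure at 15 concentrations, with 10.0nM ICI-182,780 final present; cells express endogenous ER-alpha and carry four EREs upstream of luciferase.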

Assay [5] has as its target Thyrotropin receptor (Homo sapiens) (UniProt P16473). Description: qHTS assay to identify small molecule antagonists of the thyroid stimulating hormone receptor (TSHR) signaling pathway (AID 1259385; calls by dose curve; note: nearly all actives have a fitted effect of over 20% in size; note: potency is the fitted concentration of half-maximal effect). In a few lines:
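TSHR-HEK293 cells (800/well) plated 18 h, then compounds with Ro20-1724 and TSH at 1.5 ng/mL final, 30 min at room temperature. cAMP quantified by HTRF (cAMP-d2/anti-cAMP-cryptate, 1 h); 15 concentrations in triplicate.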

Assay [6] in a line: qHTS assay to identify small molecule agonists of the estrogen receptor alpha (ER-alpha) signaling pathway in the presence of an antagonist - cell viability counter screen (AID 1259386). Note: series mostly up to about 92 µM; nearly all actives have a fitted effect of over 30% in size. In a few lines: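 Read-out: CellTiter-Fluor fluorescence after 1hr reagent incubation, measured in the same wells as the luciferase readout. VM7Luc4E2 cells were exposed to 15 compound concentrations with 10.0nM ICI-182,780 for 22hr at 37C.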

Assay [7] concerns the target Progesterone receptor (Homo sapiens) (UniProt P06401). Description: qHTS assay to identify small molecule agonists of the progesterone receptor (PR) signaling pathway (AID 1346784; calls by dose curve; note: nearly all actives have a fitted effect of over 30% in size). In a few lines: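 The screen uses PR-UAS-bla HEK 293T cells in charcoal-stripped serum (2%). Compounds are applied for 16 hr at 37C after a 6 hr pre-incubation, and reporter activity is detected with a FRET beta-lactamase substrate after 2 hr at room temperature.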

For assay [8] the target is unchanged. As to the kind of experiment: qHTS assay to identify small molecule antagonists of the progesterone receptor (PR) signaling pathway (AID 1346795; active = well fitted inhibition curve with a large enough effect in the signal ratio in the repeat runs, not every such curve was filed as active; the % refers to the signal ratio; note: potency is the fitted concentration of half-maximal effect). In short, it runs like this: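 After 6 hr plating at 37C in 2% stripped-serum medium, PR-UAS-bla HEK293T cells got compounds, then 1 nM R5020. Sixteen hours later, LiveBLAzer substrate was applied for 2 hr at room temperature and fluorescence was recorded.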

Assay [9] in a line: qHTS assay to identify small molecule antagonists of the progesterone receptor (PR) signaling pathway - cell viability counter screen (AID 1346798). Note: nearly all actives have a fitted effect of over 50% in size. Note: potency is the fitted concentration of half-maximal effect. In a few lines:
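Viability was determined by ATP-based luminescence (CellTiter-Glo) in PR-UAS-bla HEK293T cells cultured in 2% charcoal-stripped serum and incubated 16 hr with compounds under R5020 stimulation.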

A short description of assay [10]: qHTS assay to identify small molecule agonists of the progesterone receptor (PR) signaling pathway - cell viability counter screen (AID 1346799; calls by dose curve; note: nearly all actives have a fitted effect of over 45% in size; note: potency is the fitted concentration of half-maximal effect). In short, it runs like this: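 Viability was scored by ATP luminescence (CellTiter-Glo, 30 min, room temperature) in the same wells used for the reporter readout, after 16 hr compound exposure of PR-UAS-bla HEK293T cells.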

Assay [11] is described as follows: qHTS assay to identify small molecule antagonists of the TGF-beta/Smad signaling pathway - cell viability counter screen (AID 1346824). Note: nearly all actives have a fitted effect of over 50% in size. In short, it runs like this:
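SBE-bla HEK 293T cells, incubated overnight, then compound plus 0.25 ng/mL TGF-beta1 (stock added) for 5 hr at 37 C. Viability was read in the same wells by CellTiter-Glo luminescence after 30 min at room temperature.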

A short description of assay [12]: qHTS assay to identify small molecule agonists of the TGF-beta/Smad signaling pathway - cell viability counter screen (AID 1346829). Note: nearly all actives have a fitted effect of over 45% in size. Note: potency is the fitted concentration of half-maximal effect. In short, it runs like this:
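Tox21 qHTS format: SBE-bla HEK 293T cells treated with DMSO-dissolved compounds for 5 hr; CellTiter-Glo luminescence after 30 min at room temperature.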

A short description of assay [13]: qHTS assay to identify small molecule agonists of the TGF-beta/Smad signaling pathway (AID 1346859; active = well fitted activation curve with a large enough effect in the signal ratio in the repeat runs, not every such curve was filed as active; the % refers to the signal ratio; note: potency is the fitted concentration of half-maximal effect; for activation: series mostly up to about 77 µM). In a few lines: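 Dual-wavelength fluorescence (460/530 nm emission) quantified beta-lactamase expression under the Smad binding element in HEK 293T cells following 5 hr compound treatment at 37 C.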
Assay [14] addresses Thyrotropin-releasing hormone receptor (Homo sapiens) (UniProt P34981). As to the kind of experiment: qHTS assay to identify small molecule antagonists of the thyrotropin-releasing hormone receptor (TRHR) signaling pathway (AID 1346877; active = well fitted inhibition curve with a large enough effect in the repeat runs, not every such curve was filed as active; note: series mostly up to about 51 µM). In a few lines:
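HEK293/TRHR cells, 18 h, 37 °C; Ca2+ dye 2 h; cpd 5 min RT; TRH 1 nM final; fluorescence read 3 min, 1 s intervals; 15 concs, triplicate.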

Assay [15] has the same target. As to the kind of experiment: qHTS assay to identify small molecule agonists of the thyrotropin-releasing hormone receptor (TRHR) signaling pathway (AID 1346891; calls by dose curve;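 note: HEK293 cells expressing TRHR with calcium dye readout; series mostly up to about 58 µM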). In short, it runs like this:
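Kinetic fluorescence (3 min, 1 s intervals) reported intracellular calcium after compound transfer onto TRHR-Hek293 cells pre-loaded with dye for 2 h at 37 °C.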

Assay [16] in a line: Human pregnane X receptor (PXR) small molecule agonists, qHTS cell viability counter screen (AID 1346977). Note: nearly all actives have a fitted effect of over 50% in size. Note: potency is the fitted concentration of half-maximal effect. In a few lines:
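HepG2 cells stably carrying the PXR-Luc reporter are cultured with 5% charcoal-stripped FBS and treated with compounds for 24hr. CellTiter-Fluor is added at 23hr and fluorescence is read after 1hr.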

In assay [17] the target is Androgen receptor (Homo sapiens) (UniProt P10275). Description: qHTS assay to identify small molecule agonists of the androgen receptor (AR) signaling pathway in the presence of an antagonist (AID 1259381; calls by dose curve; note: nearly all actives have a fitted effect of over 15% in size). In short, it runs like this:
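Luciferase read-out (ONE-Glo, 30min room temperature) in MDA-kb2 MMTV-reporter cells; agonist mode run in presence of AR antagonist nilutamide, 3.0uM final. Compounds tested as 15-point series, 16hr exposure at 37C, 0% CO2.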

A short description of assay [18]: qHTS assay to identify small molecule agonists or antagonists of the thyroid stimulating hormone receptor (TSHR) signaling pathway - wild type cell line counter screen (AID 1259384; calls by dose curve). In short, it runs like this: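 Wild-type Hek293 cells, 800/well, 18 h at 37C, then compound with Ro20-1724 for 30 min RT. cAMP by HTRF (cAMP-d2/anti-cAMP cryptate), 1 h RT, fluorescence read. 15 concentrations, triplicates.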

A short description of assay [19]: qHTS assay to identify small molecule agonists of the androgen receptor (AR) signaling pathway in the presence of an antagonist - cell viability counter screen (AID 1259379).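 Note: MDA-kb2 human breast cancer cells carrying an MMTV luciferase reporter; series mostly up to about 92 µM; nearly all actives have a fitted effect of over 25% in size.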 In a few lines: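 Viability counter screen: CellTiter-Fluor fluorescence, measured in the same wells as the luciferase read-out. MDA-kb2 cells, 3,000/well, with nilutamide at 3.0uM final and compounds at 15 concentrations, 16 hr at 37C, 0% CO2.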

Values without a mark were called inactive. Results filed as inconclusive are left out. The source made the active and inactive calls. Unless noted, calls come from the whole dose curve; as a rule, active = well fitted curve in the direction sought with a large enough effect in the repeat runs; inconclusive = weak or mixed curves; inactive = no such curve, though single readings can be large; an effect the other way counts as inactive or inconclusive.

Estrogen receptor beta (Homo sapiens), sequence (Q92731 whole entry, looked up): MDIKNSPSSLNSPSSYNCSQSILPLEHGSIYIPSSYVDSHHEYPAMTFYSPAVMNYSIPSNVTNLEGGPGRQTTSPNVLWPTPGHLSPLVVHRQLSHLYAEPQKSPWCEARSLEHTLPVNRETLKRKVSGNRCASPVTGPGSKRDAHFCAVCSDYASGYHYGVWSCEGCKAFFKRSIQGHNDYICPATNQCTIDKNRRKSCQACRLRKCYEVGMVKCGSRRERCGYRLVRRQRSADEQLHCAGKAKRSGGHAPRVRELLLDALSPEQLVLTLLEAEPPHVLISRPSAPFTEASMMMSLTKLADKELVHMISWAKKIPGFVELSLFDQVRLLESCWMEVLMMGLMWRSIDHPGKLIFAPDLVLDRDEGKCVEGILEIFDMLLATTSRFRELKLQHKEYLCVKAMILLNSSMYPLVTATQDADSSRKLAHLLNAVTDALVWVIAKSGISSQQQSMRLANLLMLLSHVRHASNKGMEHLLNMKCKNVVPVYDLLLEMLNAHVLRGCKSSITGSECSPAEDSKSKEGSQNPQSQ
Thyrotropin-releasing hormone receptor (Homo sapiens), sequence (P34981 whole entry, looked up): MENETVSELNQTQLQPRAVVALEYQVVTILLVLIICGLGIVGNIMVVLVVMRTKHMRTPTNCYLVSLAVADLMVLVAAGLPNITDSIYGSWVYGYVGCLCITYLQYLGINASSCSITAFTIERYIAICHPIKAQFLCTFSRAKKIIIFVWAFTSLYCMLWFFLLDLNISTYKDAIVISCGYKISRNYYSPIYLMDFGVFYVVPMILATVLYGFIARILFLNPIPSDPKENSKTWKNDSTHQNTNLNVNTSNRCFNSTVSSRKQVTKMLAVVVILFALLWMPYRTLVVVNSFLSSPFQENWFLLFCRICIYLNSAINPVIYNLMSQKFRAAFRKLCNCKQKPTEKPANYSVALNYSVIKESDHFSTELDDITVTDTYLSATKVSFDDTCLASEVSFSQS
Progesterone receptor (Homo sapiens), sequence (P06401 whole entry, looked up): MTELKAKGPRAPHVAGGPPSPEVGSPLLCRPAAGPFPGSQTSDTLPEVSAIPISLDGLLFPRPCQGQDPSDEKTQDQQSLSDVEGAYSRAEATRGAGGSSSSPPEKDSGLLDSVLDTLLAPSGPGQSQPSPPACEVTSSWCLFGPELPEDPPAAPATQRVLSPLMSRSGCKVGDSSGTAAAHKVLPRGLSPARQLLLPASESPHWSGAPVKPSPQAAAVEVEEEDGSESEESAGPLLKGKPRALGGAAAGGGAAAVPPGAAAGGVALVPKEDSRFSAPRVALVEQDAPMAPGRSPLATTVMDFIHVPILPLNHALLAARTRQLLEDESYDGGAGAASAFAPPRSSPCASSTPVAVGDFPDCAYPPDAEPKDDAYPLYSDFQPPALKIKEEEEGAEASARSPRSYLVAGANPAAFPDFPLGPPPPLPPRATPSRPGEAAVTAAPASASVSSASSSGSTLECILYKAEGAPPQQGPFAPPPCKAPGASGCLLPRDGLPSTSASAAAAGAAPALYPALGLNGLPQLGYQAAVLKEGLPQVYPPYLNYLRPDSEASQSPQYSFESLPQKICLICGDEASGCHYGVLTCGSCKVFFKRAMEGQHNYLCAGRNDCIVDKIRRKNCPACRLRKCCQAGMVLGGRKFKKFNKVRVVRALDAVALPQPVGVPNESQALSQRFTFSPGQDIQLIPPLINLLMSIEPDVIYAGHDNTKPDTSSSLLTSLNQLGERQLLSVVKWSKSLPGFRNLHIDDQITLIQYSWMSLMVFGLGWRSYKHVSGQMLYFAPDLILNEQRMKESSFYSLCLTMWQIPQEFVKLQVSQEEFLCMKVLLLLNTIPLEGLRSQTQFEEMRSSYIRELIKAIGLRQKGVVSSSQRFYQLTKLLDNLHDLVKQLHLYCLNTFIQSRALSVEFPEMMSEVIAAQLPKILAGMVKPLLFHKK
Androgen receptor (Homo sapiens), sequence (P10275 whole entry, looked up): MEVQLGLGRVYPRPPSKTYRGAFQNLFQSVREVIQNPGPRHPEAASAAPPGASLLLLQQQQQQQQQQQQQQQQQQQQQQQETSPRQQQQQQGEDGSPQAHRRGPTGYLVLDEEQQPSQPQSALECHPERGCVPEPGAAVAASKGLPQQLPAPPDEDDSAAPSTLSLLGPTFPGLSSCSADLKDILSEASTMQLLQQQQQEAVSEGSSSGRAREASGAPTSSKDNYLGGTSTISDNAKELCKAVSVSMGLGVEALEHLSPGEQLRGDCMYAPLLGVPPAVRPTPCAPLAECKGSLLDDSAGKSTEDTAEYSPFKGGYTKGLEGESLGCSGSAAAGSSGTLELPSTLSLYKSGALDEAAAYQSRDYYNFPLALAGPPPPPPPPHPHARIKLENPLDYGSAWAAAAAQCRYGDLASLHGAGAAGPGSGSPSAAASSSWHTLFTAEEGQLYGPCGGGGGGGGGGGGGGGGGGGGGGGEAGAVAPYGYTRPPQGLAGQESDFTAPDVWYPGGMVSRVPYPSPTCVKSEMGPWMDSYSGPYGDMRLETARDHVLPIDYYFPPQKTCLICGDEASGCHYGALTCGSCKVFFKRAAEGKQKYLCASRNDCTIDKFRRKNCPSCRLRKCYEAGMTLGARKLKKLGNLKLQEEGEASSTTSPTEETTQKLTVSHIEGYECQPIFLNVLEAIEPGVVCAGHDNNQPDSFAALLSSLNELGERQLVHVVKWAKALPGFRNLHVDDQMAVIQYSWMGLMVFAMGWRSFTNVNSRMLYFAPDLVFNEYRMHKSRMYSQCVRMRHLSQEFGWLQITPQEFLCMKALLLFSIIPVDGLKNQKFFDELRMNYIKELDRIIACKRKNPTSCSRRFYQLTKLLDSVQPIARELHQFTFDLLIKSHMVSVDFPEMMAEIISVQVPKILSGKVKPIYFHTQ
Thyrotropin receptor (Homo sapiens), sequence (P16473 whole entry, looked up): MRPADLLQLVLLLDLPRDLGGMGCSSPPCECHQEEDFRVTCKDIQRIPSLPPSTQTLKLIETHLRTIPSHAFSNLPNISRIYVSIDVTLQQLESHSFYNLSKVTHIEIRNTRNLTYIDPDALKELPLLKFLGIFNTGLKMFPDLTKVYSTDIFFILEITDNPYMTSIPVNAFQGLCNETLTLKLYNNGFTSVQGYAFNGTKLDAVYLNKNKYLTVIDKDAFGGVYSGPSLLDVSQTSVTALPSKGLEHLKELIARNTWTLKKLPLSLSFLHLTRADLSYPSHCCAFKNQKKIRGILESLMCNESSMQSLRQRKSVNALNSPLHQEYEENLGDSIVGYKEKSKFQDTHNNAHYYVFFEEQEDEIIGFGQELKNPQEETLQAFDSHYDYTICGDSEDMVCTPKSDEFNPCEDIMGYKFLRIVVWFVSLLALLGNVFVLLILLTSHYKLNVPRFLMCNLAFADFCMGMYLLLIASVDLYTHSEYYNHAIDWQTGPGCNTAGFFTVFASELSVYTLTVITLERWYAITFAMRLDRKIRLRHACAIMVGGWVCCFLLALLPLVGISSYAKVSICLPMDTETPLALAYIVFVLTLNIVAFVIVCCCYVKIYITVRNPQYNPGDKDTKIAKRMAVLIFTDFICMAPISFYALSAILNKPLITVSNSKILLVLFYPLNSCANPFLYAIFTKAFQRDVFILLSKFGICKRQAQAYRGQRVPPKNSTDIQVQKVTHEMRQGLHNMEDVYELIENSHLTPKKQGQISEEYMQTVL
Estrogen receptor (Homo sapiens), sequence (P03372 whole entry, looked up): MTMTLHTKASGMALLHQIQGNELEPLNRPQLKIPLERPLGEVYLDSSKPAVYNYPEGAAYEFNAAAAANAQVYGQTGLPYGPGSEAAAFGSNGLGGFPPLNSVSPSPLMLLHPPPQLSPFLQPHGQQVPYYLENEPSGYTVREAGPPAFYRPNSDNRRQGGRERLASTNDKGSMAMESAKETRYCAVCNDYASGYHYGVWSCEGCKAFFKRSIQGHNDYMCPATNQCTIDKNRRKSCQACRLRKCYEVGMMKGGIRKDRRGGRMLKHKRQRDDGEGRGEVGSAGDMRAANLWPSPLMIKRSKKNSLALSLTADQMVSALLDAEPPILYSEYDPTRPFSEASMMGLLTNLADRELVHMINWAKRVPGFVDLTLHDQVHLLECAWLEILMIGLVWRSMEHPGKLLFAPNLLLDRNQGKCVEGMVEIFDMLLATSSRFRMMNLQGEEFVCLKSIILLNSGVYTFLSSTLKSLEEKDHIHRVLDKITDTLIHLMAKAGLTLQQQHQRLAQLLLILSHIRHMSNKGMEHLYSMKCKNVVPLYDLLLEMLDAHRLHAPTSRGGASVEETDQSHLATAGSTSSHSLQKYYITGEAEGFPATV

For `CC1(C)C(=O)N(CO)C(=O)N1CO`, the Potency result in [1], in assay [2], in assay [3], in assay [4], in assay [5] and in [6] was “inactive” in each case. In addition, the Potency result in assay [8], in [9], in assay [10], in assay [11], in assay [12] and in [13] was “inactive” in each case. The Potency entry in assay [14], in assay [15] and in assay [16] was “inactive” each time. For the same molecule, the molecule was called inactive in assay [7].

In the case of `CCOC(=O)C1=C(C)NC(C)=C(C(=O)OCC)C1c1ccccc1/C=C/C(=O)OC(C)(C)C`, the Potency result in assay [1], in [17], in [3], in assay [5], in [11] and in [12] was “inactive” throughout. Also, the Potency entry in assay [15] is “inactive”. Also, the Potency is 23.7 µM (active) in assay [2], 26.6 µM (active) in [8] and 23.9 µM (active) in [13]. In addition, in assay [18], the molecule was called inactive.

With `Cc1nc(Nc2ncc(C(=O)Nc3c(C)cccc3Cl)s2)cc(N2CCN(CCO)CC2)n1`, the Potency in assay [1] is 23.7 µM (active); in assay [5], 26.6 µM (active); in assay [8], 13.3 µM (active); in assay [16] it was 9.44 µM (active). Also, the Potency entry in assay [3], in assay [9], in assay [10], in assay [11], in assay [13] and in [14] was “inactive” in each case. The Potency entry in assay [15] was “inactive”. In addition, the result in [7] was inactive.

Turning to `CC1(C)COCN1`, the Potency entry in assay [19], in assay [2], in assay [17], in [3], in assay [5] and in [6] was “inactive” throughout. Besides, the Potency entry in assay [8], in assay [9], in assay [10], in [12], in assay [13] and in assay [14] was “inactive” throughout. The Potency result in assay [15] and in [16] was “inactive” throughout. The result in assay [18] and in [7] was inactive.

For the molecule `O=Cc1ccc(F)cc1`, the Potency result in assay [19], in assay [2], in assay [17], in assay [3], in assay [5] and in assay [6] was “inactive” throughout. The Potency result in [9], in assay [10], in assay [11], in [13], in assay [14] and in assay [15] was “inactive” in each case. The Potency entry in [16] is “inactive”. In addition, the outcome in assay [18] and in [7] was inactive.

For the molecule `CCOC(=O)CC(C)O` (stereo unspecified), the Potency result in assay [19], in assay [2], in assay [17], in assay [3], in assay [5] and in [6] was “inactive” throughout. For the same molecule, the Potency entry in assay [8], in [9], in assay [11], in assay [12], in assay [13] and in [16] was “inactive” each time. Further, the molecule was classed as inactive in [18] and in assay [7].

For the molecule `C=C1C(C)(C)[C@@]2(Cl)C(Cl)[C@]1(Cl)C(Cl)(Cl)C2(Cl)Cl` (stereo partly specified), the Potency in assay [1] was 30.1 µM (active); in [2] it was 60 µM (active); in [9], 67.3 µM (active). The Potency entry in assay [17], in assay [5], in assay [11], in assay [12] and in assay [13] was “inactive” in each case. Also, the call in [18] was inactive.

On to `O=C(Nc1ccc(Cl)cc1)Nc1ccc(Cl)c(C(F)(F)F)c1`, for which the Potency in [1] is 7.5 µM (active); in [2], 13.3 µM (active); in assay [3], 13.3 µM (active); in assay [5] it was 26.6 µM (active); in [12], 15.1 µM (active); in assay [16], 7.5 µM (active). Further, the Potency result in [4], in assay [13], in [14] and in assay [15] was “inactive” throughout. The molecule was classed as inactive in assay [18].

Take `c1cc(OCC2CO2)cc(OCC2CO2)c1` (stereo unspecified): the Potency entry in [19], in assay [2], in assay [17], in [3], in assay [4] and in assay [5] was “inactive” each time. Besides, the Potency result in [11], in [12] and in assay [15] was “inactive” throughout. In addition, the molecule was called inactive in assay [18]. Moreover, the Potency in [10] and in [16] was 60.6 µM (active) throughout.
